# From the supplement of paper PMC6555819
# System: VDR:RXRa (NR concentration 270 nM, RXRa partner concentration 90 nM)
# Experiment: PBM binding z-score (relative to random genomic background probes); higher = stronger binding; sequences stand for … in GC…GCGATTGACAGCGTAGAATGAAGG
# Protocol: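 Protein-binding microarray (Agilent 4x180K custom design, double-stranded 60-nt probes: 5' GC cap, 34-nt variable region, 24-nt constant primer region; full probe sequence given). Purified or IVT nuclear receptor:RXRα heterodimers (3:1 NR:RXRα, mostly 270:90 nM) or homodimers were incubated for 1 h in PBS with 2% milk and no ligand, then detected with Alexa488 antibodies. Fluorescence from o1-orientation probes (~5 replicates averaged) was converted to z-scores against 500 random hg19 background probes. Variable regions are seed direct-repeat (DR0–DR5) sites, all their single-nucleotide variants and half-site ablations.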
row,Sequence,PBM binding z-score
1,ATATGTAGGGTATCGGGTCATTCAGTTTGCGCAT,5.05
2,CCTATTAGTTAACCATAAGGGCAACCGAAGCTCG,0.653
3,GCAGACAGGTGAGACGCAGGTAACTCAGGGTGGC,-0.432
4,TCTGCTAGGTCAACGAGGGTCAGCTAATCTGCTA,5.1
5,AGTCAAAGTTCACCAGGTAACGTAAGATTCAGCT,4.61
6,TCATATAGGTAAGTGCTAGGTGAAAGTCCGATCT,0.679
7,CTCGAAAGGTCGTGCTCACGTGAGTATACCAAAC,3.23
8,CCGGGTAGGTTATGGGGCATTCAGGCAACGGTGA,0.056
9,ACTATTAGTTGAGTTAGGGCAACCGATACGACGC,0.0394
10,ACTCGGAGGACAAAGGACAGAGCTACGCCAGTGA,-0.523
11,CCTATTAGTTGACCATAAGGGCCACCGAAGCTCG,0.0922
12,CCTAGCAGGCCAATTTGGGTCACTCAAGGCTTGA,0.482
13,ATATGAAGGTTACATCCGGGTCATTCAGGCTATG,4.85
14,CCGACTGGGGCAGAAAGGTTTCCATACCATCCGG,-0.642
15,CATCGGAGGACAGAAGGTCAGAGCTGTCCGCTTT,1.06
16,TCTTGGAGGACACGAAGGTCAGAGCTTTCCAGAG,2.35
17,GCTGCTAGGTCAACTGATGGTCAGCTGAAGCTCG,1.61
18,ACTAGTTGGTCAGCTGAGGTCACACAGAATTCGG,4.42
19,AATACAGGGTCACTAGGCCAGAATAGGTACGAAT,4.2
20,AATACATGGTCACTAGGCCAGAGTAGGTACGAAT,-0.0294

row,Sequence,PBM binding z-score
1,CCAGACAGGTGAAAAGGTAACTCAGCCTCGATTA,0.369
2,CGAACTGGGTCATTGACAGGACAGTGAATAGTAA,2.05
3,TATAGCAGGCCAGAGGGTCACTCAAGAGGTACGG,1.58
4,ACTATTTGTTGACTTAGGGCAACCGATACGACGC,0.227
5,TGTCAAAGTTTAAAGGTAACGTAAGTATCCACAC,1.33
6,CCTTACCGGTCACTGACAGGTTATAGCATTTGGA,0.869
7,ATCTCTAGGTAAAAGTTCAGTCAATCCCGAGGAT,1.45
8,ACTATTAGTTGAGAAGAGGGCAACCGATAGGTTG,0.507
9,CAGCCTAGGTCAGGGCCAATATAGGAGGAACGTT,0.378
10,TGTCAAAGTTCGAAGGTAACGTAAGTATCCACAC,1.78
11,TGAATCAGGTTATAAGATCAGGGAACGTTGCAAA,-0.0764
12,GCTATTAGTTGACAGGGCAACCGAATGATTCTCG,-0.414
13,TCTTCTAGATCAGCAGGTTAAGAAAGCTGGCCAA,0.175
14,TCTTCTAGATCAATAGAGGTTAAGAAAGTGCGCT,1.94
15,GCAGACAGGTGAAACGCAAGTAACTCAGGGTGGC,-0.526
16,TAGCTTAGGTCATGCGGGCCAGTATAGTGTCGGC,3.13
17,TCTGCTAGGTCAATGATGGTCAGCTAATCTGCTA,1.32
18,ATCGAAAGGTAGAGGTGAGTATAGAGAAAGGGAA,0.0851
19,ATCTCTAGGTAAAGATAGTTCAGGGAATGCAAAT,0.786
20,TCATATAGGGAATACAGGTGAAAGTCGGCATCTA,1.11
